These results are taken from PMC4336329 (PLoS ONE, 2015).

The whole screen tested about 310,000 compounds, of which about 14,000 (4.5%) showed an effect of 50% or more. The effect is printed as a negative number. The entries come from a sample that favours strong results as a whole.
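Further: peak tail current of the secondary pulse compared with the same well before compound.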

Sequence of human ether-à-go-go-related gene (hERG) potassium channel (Q12809 whole entry, looked up): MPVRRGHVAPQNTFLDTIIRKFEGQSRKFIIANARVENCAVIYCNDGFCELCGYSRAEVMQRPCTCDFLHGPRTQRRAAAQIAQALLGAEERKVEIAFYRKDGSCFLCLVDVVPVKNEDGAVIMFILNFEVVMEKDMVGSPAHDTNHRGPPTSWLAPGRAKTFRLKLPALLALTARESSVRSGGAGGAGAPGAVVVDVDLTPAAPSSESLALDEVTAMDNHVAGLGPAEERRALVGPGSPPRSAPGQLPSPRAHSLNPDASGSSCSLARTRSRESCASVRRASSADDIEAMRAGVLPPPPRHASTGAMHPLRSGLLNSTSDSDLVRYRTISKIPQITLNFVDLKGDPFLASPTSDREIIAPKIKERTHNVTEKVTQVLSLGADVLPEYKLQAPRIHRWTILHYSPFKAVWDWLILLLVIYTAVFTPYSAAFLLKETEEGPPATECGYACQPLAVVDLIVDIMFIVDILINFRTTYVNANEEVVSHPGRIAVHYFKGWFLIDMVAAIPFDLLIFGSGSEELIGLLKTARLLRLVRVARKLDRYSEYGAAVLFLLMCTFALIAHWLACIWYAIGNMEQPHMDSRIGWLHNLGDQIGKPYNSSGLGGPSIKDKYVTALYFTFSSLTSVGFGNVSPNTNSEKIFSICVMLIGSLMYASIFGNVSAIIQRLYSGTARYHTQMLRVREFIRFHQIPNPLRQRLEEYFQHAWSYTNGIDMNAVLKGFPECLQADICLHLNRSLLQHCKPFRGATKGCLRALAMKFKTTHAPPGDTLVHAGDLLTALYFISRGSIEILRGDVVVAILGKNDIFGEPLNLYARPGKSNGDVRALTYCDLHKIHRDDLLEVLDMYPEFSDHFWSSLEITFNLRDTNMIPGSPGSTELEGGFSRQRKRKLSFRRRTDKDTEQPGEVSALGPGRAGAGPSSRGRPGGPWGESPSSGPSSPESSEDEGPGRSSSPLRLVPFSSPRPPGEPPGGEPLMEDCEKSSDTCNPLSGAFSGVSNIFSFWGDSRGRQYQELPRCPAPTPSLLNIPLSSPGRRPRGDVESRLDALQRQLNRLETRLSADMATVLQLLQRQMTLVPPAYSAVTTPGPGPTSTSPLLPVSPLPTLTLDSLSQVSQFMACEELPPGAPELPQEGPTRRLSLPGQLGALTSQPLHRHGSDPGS

The assay concerns the target human ether-à-go-go-related gene (hERG) potassium channel (human, UniProt Q12809). In words: primary screen, population patch clamp on CHO cells stably expressing hERG; higher = less effect of the substance.
Regarding `O=C1CC(c2cccc([N+](=O)[O-])c2)c2c(ccc3ccccc23)N1` (stereo not drawn), the “hERG current change (%, negative = inhibition) at 10uM” value is reported as 10.3%.

`Cc1ccc([N+](=O)[O-])c(OCCN2CCCCCC2)c1.O=C(O)C(=O)O`: the “hERG current change (%, negative = inhibition) at 10uM” value was -34%.

As to `CN1C2CCC1CC(OC(=O)c1cc(Cl)cc(Cl)c1)C2.Cl` (stereo not drawn), the “hERG current change (%, negative = inhibition) at 10uM” value was -57.4%.

With `O=C(c1cccnc1)N1C2C=CC(C2)C1(C(F)(F)F)C(F)(F)F` (stereo not drawn), the “hERG current change (%, negative = inhibition) at 10uM” value is listed as 14.6%.

In the case of `CC(C)CSC1=NSC2=NC(=O)/C(=C\c3cccs3)C(=N)N12`, the “hERG current change (%, negative = inhibition) at 10uM” value was 20.2%.

Take `CCOC(=O)c1cnc2ccccc2c1Nc1cc(C(=O)O)ccc1C`: the “hERG current change (%, negative = inhibition) at 10uM” value is 14.9%.

`CCS(=O)(=O)Nc1ccc(C2=NN(S(=O)(=O)c3ccc(F)cc3)C(c3ccco3)C2)cc1` (stereo not drawn): the “hERG current change (%, negative = inhibition) at 10uM” value was -38.8%.

For the compound `COc1ccccc1C1c2ccc3ccccc3c2Oc2ncn(CCCO)c(=N)c21` (stereo not drawn), the “hERG current change (%, negative = inhibition) at 10uM” value was -66.6%.

On to `CCCN1C(=O)c2ccccc2NC1c1ccc(Br)cc1` (stereo not drawn), for which the “hERG current change (%, negative = inhibition) at 10uM” value came out at -18.1%.

As to `COc1ccccc1Nc1nc(-c2sc(NC(=O)CC(C)C)nc2C)cs1`, the “hERG current change (%, negative = inhibition) at 10uM” value is listed as 5.43%.

Regarding `CCOC(=O)C1C(=O)OC2(CCOC(C)(C)C2)C1C(=O)OCC` (stereo not drawn), the “hERG current change (%, negative = inhibition) at 10uM” value came to 5.89%.

For the compound `COC(=O)C1C(=O)C2=C(CC1C)NC(=O)CC2c1cccc(C)c1` (stereo not drawn), the “hERG current change (%, negative = inhibition) at 10uM” value is on record as -12.6%.

Turning to `CCCCCCC/C=N/Nc1nnc(Cc2ccccc2)c(=O)[nH]1`, the “hERG current change (%, negative = inhibition) at 10uM” value is given as 33.2%.

For `CC1=C(C(=O)Nc2ccccn2)C(c2ccccc2Cl)NC(=S)N1` (stereo not drawn), the “hERG current change (%, negative = inhibition) at 10uM” value is listed as 10.1%.

Turning to `O=S(=O)(NCCc1ccncc1)c1ccc(F)cc1`, the “hERG current change (%, negative = inhibition) at 10uM” value is on record as 12%.

As to `C/C(=N\N1CCCCC1)c1c(O)[nH]c(=O)[nH]c1=O`, the “hERG current change (%, negative = inhibition) at 10uM” value was -11%.

`COc1ccc(/C=N/NC(=O)c2cccc(Br)c2)cc1Cn1cc(Cl)cn1`: the “hERG current change (%, negative = inhibition) at 10uM” value is recorded as 8.83%.

Consider `CCc1ccc(CN(C)CCc2ccccn2)cc1`, for which the “hERG current change (%, negative = inhibition) at 10uM” value is recorded as -62.6%.

`COc1ccc(CCNC(=O)CCc2nc3ccccc3[nH]2)cc1OC`: the “hERG current change (%, negative = inhibition) at 10uM” value is listed as -7.59%.

As to `O=C(O)CC1(CC(=O)NCc2ccc(Cl)cc2)CCCCC1`, the “hERG current change (%, negative = inhibition) at 10uM” value stood at 8.75%.

For the compound `COc1cc(/C=C/C(=O)NC(C)C2CC3CCC2C3)cc(OC)c1OC` (stereo not drawn), the “hERG current change (%, negative = inhibition) at 10uM” value is on record as 10.6%.

`CCN(CC)CCNC(=O)c1ccc(NC(=O)c2c(F)cccc2Cl)cc1`: the “hERG current change (%, negative = inhibition) at 10uM” value worked out at -12.4%.

Take `COc1ccc(C2=NS(=O)(=O)N(C)C(C(=O)NCc3ccc4c(c3)OCO4)=C2)cc1`: the “hERG current change (%, negative = inhibition) at 10uM” value was -63.3%.

For `OC(CN1CCOCC1)Cn1c(-c2cccc(Cl)c2)nc2ccccc21` (stereo not drawn), the “hERG current change (%, negative = inhibition) at 10uM” value is on record as -21.3%.

With `Cc1ccc(-c2ccc(/C=N/N3C(=O)C4C5C=CC(C6CC56)C4C3=O)o2)c([N+](=O)[O-])c1` (stereo not drawn), the “hERG current change (%, negative = inhibition) at 10uM” value is recorded as -12.5%.

On to `COc1ccc(CNC(=O)CN(Cc2ccc(Cl)cc2)C(=O)c2csnn2)cc1`, for which the “hERG current change (%, negative = inhibition) at 10uM” value is on record as -71.7%.

With `O=C(O)C1CC=C(Cl)CC1C(=O)NCc1ccccc1` (stereo not drawn), the “hERG current change (%, negative = inhibition) at 10uM” value is 6.61%.

`CCOC(=O)N1CCN(C(=O)CSCC(=O)Nc2nc(-c3cccs3)cs2)CC1`: the “hERG current change (%, negative = inhibition) at 10uM” value is on record as -31.4%.

Take `CCCC/C(O)=C1\C(=O)CC(C)(C)CC1=Nc1ccc(N)cc1`: the “hERG current change (%, negative = inhibition) at 10uM” value was -11.4%.

As to `NNC(=O)COc1ccc(F)cc1`, the “hERG current change (%, negative = inhibition) at 10uM” value was 9.33%.

For `COc1cc(/C=C/C(=O)OCC(=O)Nc2cc(C(F)(F)F)ccc2N2CCOCC2)ccc1O`, the “hERG current change (%, negative = inhibition) at 10uM” value is -0.592%.

For the compound `Cn1c(NCc2ccco2)nc2c1c(=O)n(Cc1ccc(Cl)c(Cl)c1)c(=O)n2C`, the “hERG current change (%, negative = inhibition) at 10uM” value is given as -15.6%.

For the compound `O=C(NCc1ccccc1CN1CCCC1)C1CCN(S(=O)(=O)c2ccc(F)c(F)c2)CC1`, the “hERG current change (%, negative = inhibition) at 10uM” value is given as -59.1%.

Take `COc1ccc(Cn2nnnc2C(c2ccc(C)cc2)N2CCN(C3CCCC3)CC2)cc1.Cl` (stereo not drawn): the “hERG current change (%, negative = inhibition) at 10uM” value is -63.8%.

On to `Cc1sc2ncnc(NCC3COc4ccccc4O3)c2c1C` (stereo not drawn), for which the “hERG current change (%, negative = inhibition) at 10uM” value was determined as -13.6%.

In the case of `CCOC(=O)c1cccc(NC(=O)CSc2nnc(COc3ccccc3)n2CC)c1`, the “hERG current change (%, negative = inhibition) at 10uM” value is -51.3%.

Turning to `CCn1c(CCNC(=O)c2ccc(Cl)c(Cl)c2)nnc1SCCOc1ccc(OC)cc1`, the “hERG current change (%, negative = inhibition) at 10uM” value is on record as -8.77%.

For `COc1cc(C(C(=O)NC(C)(C)C)N(Cc2ccccc2)C(=O)c2cnccn2)cc(OC)c1OC` (stereo not drawn), the “hERG current change (%, negative = inhibition) at 10uM” value stood at 5.8%.

On to `CCOC(=O)C1CCCN(C(=O)c2cc(CN3C(=O)c4ccccc4C3=O)ccc2OC)C1` (stereo not drawn), for which the “hERG current change (%, negative = inhibition) at 10uM” value is -9.55%.

For the compound `CCOc1ccc(NC(=O)CN2CCN(c3ccc(F)cc3)CC2)cc1`, the “hERG current change (%, negative = inhibition) at 10uM” value is -22.2%.

For `COc1ccc(NC(=O)CN2C(=O)NC(c3ccccc3)(c3ccccc3)C2=O)cc1`, the “hERG current change (%, negative = inhibition) at 10uM” value is reported as -55%.

`Cc1cc(NC(=O)CSCC(=O)Nc2cc(Cl)ccc2N2CCN(C)CC2)no1`: the “hERG current change (%, negative = inhibition) at 10uM” value was -25.7%.
